Measured values published in PubChem BioAssay (EPA / NIEHS).
Calls of active or inactive are those of the source. The calls were made as follows: active = hit-call score of the fitted dose curve at least 0.9, where 1 is the maximum; inactive = score below 0.9.

Assay: CCTE_Shafer_MEA_acute_per_network_burst_electrodes_number_mean: CCTE's Neural Acute Assay for Mean Number of Electrodes in a Network Burst, Shafer Lab (AID 2284021);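 also: curves fitted for decreases only so hits reduce electrodes per burst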
Procedure: CCTE_Shafer_MEA_acute assay is conducted using Axion Biosystems 48 well microelectrode array (MEA) plates and Maestro recording system. Each well of the MEA plate contains a grid of 16 microelectrodes embedded in the culture surface. Electrically active cells, such as neurons, can be cultured over the electrodes, and electrical activity in these cells can be recorded extracellularly. The spontaneous firing of neurons is captured from each electrode on a microsecond timescale providing both temporally and spatially precise data. […] The CCTE_Shafer_MEA_acute assay uses primary cultures of rat cortical neurons. As these cultures mature over time, neural networks develop functional activity and form cohesive networks in which electrical activity can be highly coordinated. Baseline 40-minute recordings are made on days post-plating 13 or 15, followed by a secondary 40-minute recording after chemical exposure.CCTE_Shafer_MEA_acute_per_network_burst_electrodes_number_mean is a component of the CCTE_Shafer_MEA_acute assay. It measures the average number of electrodes with activity during a network burst (a temporally-clustered group of action potential firing across multiple electrodes) in a recording in a microelectrode array (MEA) using Axion Biosystems Maestro 768 channel amplifier with the AxIS adaptive spike detector. The recordings before and after chemical treatment are used to calculate a percent change in the mean number of electrodes participating in network bursts in each well.Data from the assay component CCTE_Shafer_MEA_acute_per_network_burst_electrodes_number_mean was analyzed into 1 assay endpoint. This assay endpoint, CCTE_Shafer_MEA_acute_per_network_burst_electrodes_number_mean, was analyzed in the negative analysis fitting direction relative to DMSO as the negative control and baseline of activity. Using a type of functional reporter, gain or loss-of-signal activity can be used to understand electrical activity.
Spontaneous activity in the cortical cultures was recorded using an Axion Biosystems Maestro 768 channel amplifier and Axion Integrated Studios (AxIS) v1.8 (or later) software. The amplifier recorded from all channels simultaneously (gain = 1200 x; sampling rate = 12.5 kHz/channel): raw signals were filtered with a Butterworth band-pass filter (300-5000 Hz), which filters out slower local field potentials leaving only fast potentials, i.e., "spikes", arising from extracellular currents associated with action potentials (Pine 2006; Wheeler and Nam 2011). On-line spike detection of filtered signals was conducted with the AxIS adaptive spike detector, using a threshold of 8x the root mean squared (rms) noise on each channel. Any electrodes with rms noise levels greater than 5 uV were grounded (e.g., no data were recorded). Once grounded, an electrode was grounded for the duration of the experiment. All recordings were conducted at 37 C. Wells were deemed usable if on the day of the exposure >/= 10 electrodes were active (defined as >/= 5 spikes/min). On DIV 13 or 15, a minimum of three wells from one cortical culture preparation were treated with each compound (0.03-40 uM). Prior to recording baseline activity, each mwMEA plate was placed in the Maestro at 37 C and allowed to sit for 20 min while firing rates stabilized. Baseline activity (40 min) was recorded before the addition of each compound. An additional 40 min of spontaneous activity was recorded in the presence of each compound. Changes in network parameters relative to baseline were assessed following compound treatment.

Compound | AC50 | outcome
Cc1cc(Cc2ccc(N)c(C)c2)ccc1N | 29.9 µM (active) | –
CCN(CC)CCOc1ccc(C(=C(Cl)c2ccccc2)c2ccccc2)cc1 | – | inactive
c1ccc2occc2c1 | – | inactive
C/C=C/c1ccc(OC)cc1 | – | inactive
CN(C)CCCN1c2ccccc2Sc2ccc(Cl)cc21 | – | inactive
COc1ccc(OC(F)(F)F)cc1CN[C@H]1CCCN[C@H]1c1ccccc1 | – | inactive
CC(N)=O | – | inactive
CCc1cc(C2=C(C(=O)O)N(c3ccccc3C(F)(F)F)S(=O)(=O)c3ccccc32)cc2c1OCO2 | – | inactive
COC(=O)[C@H]1[C@H]2C[C@@H]3c4[nH]c5cc(OC)ccc5c4CCN3C[C@H]2C[C@@H](OC(=O)c2cc(OC)c(OC)c(OC)c2)[C@@H]1OC | – | inactive
CC(C)NCC(O)c1ccc(O)c(O)c1 (stereo not drawn) | – | inactive
CCCC(=O)O | – | inactive
CC1=C(C)S(=O)(=O)CCS1(=O)=O | – | inactive
OCC(CO)n1cnc(-c2ccc(F)cc2)c1-c1ccnc(Oc2ccccc2)n1 | – | inactive
CN(C)C(=O)NC1(c2ccccc2)CCN(CCC[C@]2(c3ccc(Cl)c(Cl)c3)CCCN(C(=O)c3ccccc3)C2)CC1 | 2.99 µM (active) | –
Cc1cc(SC2=C(O)C[C@@](CCc3ccc(N)cc3)(C(C)C)OC2=O)c(C(C)(C)C)cc1CO | – | inactive
Cc1ccc(C(C)(C)C)c(O)c1 | – | inactive
NC(=Nc1ccccc1)Nc1ccccc1 | – | inactive
Cc1ccc(-c2cc(C(F)(F)F)nn2-c2ccc(S(N)(=O)=O)cc2)cc1 | – | inactive
O=C(O)CN(CC(=O)O)CC(=O)O | – | inactive
O=C(N[C@@H](c1ccccc1)[C@@H]1CCCCN1)c1cccc(C(F)(F)F)c1Cl | 5 µM (active) | –
CSc1ccc(Oc2ccc(S(N)(=O)=O)cc2CN(C)C)cc1C | – | inactive
O=C1OC(c2ccc(O)cc2)(c2ccc(O)cc2)c2ccccc21 | – | inactive
Cc1c(C)c2c(c(C)c1O)CCC(C)(COc1ccc(CC3SC(=O)NC3=O)cc1)O2 (stereo not drawn) | – | inactive
Nc1nc(=S)c2[nH]cnc2[nH]1 | – | inactive
CC(C)COC(=O)CCCCC(=O)OCC(C)C | – | inactive
CCCCC(CC)COP(=O)(OCC(CC)CCCC)OCC(CC)CCCC (stereo not drawn) | – | inactive
CN(C)C(=O)NC1(c2ccccc2)CCN(CC[C@@]2(c3ccc(F)c(F)c3)CN(C(=O)c3ccccc3)CCO2)CC1 | – | inactive
Oc1ccc(O)cc1 | – | inactive
